From PubChem BioAssay
USP17 inh: inhibitors of human USP17 deubiquitinase; inhibition, % at 50 µM; purified USP17, Ub-rhodamine cleavage fluorescence, 3 h; actives 6.5% (n = 47,000); AID 1645855, 2021; Ubiquitin carboxyl-terminal hydrolase 17-like protein 5 (Homo sapiens), A8MUK1
Target sequence (A8MUK1 whole entry, looked up): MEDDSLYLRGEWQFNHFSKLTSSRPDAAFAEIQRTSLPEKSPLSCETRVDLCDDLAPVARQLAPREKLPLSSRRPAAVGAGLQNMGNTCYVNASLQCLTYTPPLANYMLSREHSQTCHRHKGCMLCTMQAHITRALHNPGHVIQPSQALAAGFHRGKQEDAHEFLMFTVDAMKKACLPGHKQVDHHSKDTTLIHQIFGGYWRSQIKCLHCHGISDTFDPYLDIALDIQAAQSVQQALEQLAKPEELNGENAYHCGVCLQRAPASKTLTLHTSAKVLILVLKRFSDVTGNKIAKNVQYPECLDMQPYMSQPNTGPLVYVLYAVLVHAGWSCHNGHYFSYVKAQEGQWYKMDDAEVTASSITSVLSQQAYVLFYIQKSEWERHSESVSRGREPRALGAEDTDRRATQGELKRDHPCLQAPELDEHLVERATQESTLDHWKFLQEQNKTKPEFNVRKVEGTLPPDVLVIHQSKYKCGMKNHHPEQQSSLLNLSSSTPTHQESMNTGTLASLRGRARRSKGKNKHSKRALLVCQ
USP30 inh: inhibitors of human USP30 deubiquitinase | purified USP30, Ub-rhodamine cleavage fluorescence | inhibition, % at 25 µM | actives 5.3% (n = 47,000) | AID 1645860, 2021
USP8 block: inhibitors of human USP8 deubiquitinase. Ubiquitin carboxyl-terminal hydrolase 8 (Homo sapiens), P40818. purified USP8, Ub-rhodamine cleavage fluorescence, 30 min. inhibition, % at 20 µM. actives 4.2% (n = 47,000)
USP28 inh: inhibitors of human USP28 deubiquitinase; Ubiquitin carboxyl-terminal hydrolase 28 (Homo sapiens), Q96RU2; purified USP28, Ub-rhodamine cleavage fluorescence, 30 min; inhibition, % at 25 µM; actives 3% (n = 47,000)
A number is an active result. An excerpt weighted towards active compounds, which were near 14% of everything screened. Rule as the data show it: active = inhibition above about 30%; inactive = the rest.

Results for COc1ccc(-c2c3c(=O)n(Cc4cccnc4)ccc3nc3nc(C)nn23)cc1 ?
USP17 inh: inactive; USP30 inh: inactive; USP8 block: inactive; USP28 inh: inactive

Results for O=C(NCc1noc(-c2ccccc2)n1)c1coc(C2CC2)n1 ?
USP17 inh: inactive; USP30 inh: inactive; USP8 block: inactive; USP28 inh: inactive

Results for CO\C=C(C(=O)OC)/C(C)=C/C=C/c1ccc(Cl)c(OC)c1 ?
USP17 inh: inactive; USP30 inh: inactive; USP8 block: inactive; USP28 inh: inactive

Results for COc1ccccc1NC(=O)Cn1nc2ccc(C(=O)Nc3ccc(C)cc3)cn2c1=O ?
USP17 inh: inactive; USP30 inh: inactive; USP8 block: inactive; USP28 inh: inactive

What do the screens show for `COc1ccc(-n2ccc3nc(N4CCCC4)ncc3c2=O)cc1`?
USP17 inh: inactive; USP30 inh: inactive; USP8 block: inactive; USP28 inh: inactive

What do the screens show for `CCOC(=O)c1nc(Nc2ccc(OC)c(Cl)c2)c2ccccc2n1`?
USP17 inh: 74.5; USP30 inh: 49.4; USP8 block: inactive; USP28 inh: inactive

What do the screens show for `C=C1C=C(NCc2ccccn2)n2nc3nc(C)cc(C)c3c2N1`?
USP17 inh: inactive; USP30 inh: inactive; USP8 block: inactive; USP28 inh: inactive

How did CN(Cc1ccccc1)S(=O)(=O)c1ccc2[nH]cc(C(=O)NCc3cccs3)c(=O)c2c1 do in these assays?
USP17 inh: 60; USP30 inh: inactive; USP8 block: inactive; USP28 inh: inactive

How did CSc1ccc(/C=C/c2nc(-c3ccccc3O)n[nH]2)cc1 do in these assays?
USP17 inh: 46; USP30 inh: inactive; USP8 block: 64; USP28 inh: inactive

What do the screens show for `O=C1COc2ccc(C(=O)COC(=O)c3ccc4ccccc4n3)cc2N1`?
USP17 inh: 44; USP30 inh: inactive; USP8 block: inactive; USP28 inh: inactive

What do the screens show for `CCN(CC(=O)Nc1cc(C)on1)c1cccc2ccccc12`?
USP17 inh: 88; USP30 inh: inactive; USP8 block: 90; USP28 inh: inactive

What do the screens show for `CC1CCCN(S(=O)(=O)c2ccc(-n3cnc(C(=O)N4CCCC4)c3)nc2)C1` (stereo not given)?
USP17 inh: inactive; USP30 inh: 46; USP8 block: inactive; USP28 inh: inactive

Results for CCOC(=O)N1CCC(NC(=O)c2cnn3c(-c4ccccc4)ccnc23)CC1 ?
USP17 inh: 32; USP30 inh: 40; USP8 block: inactive; USP28 inh: inactive

Results for CCOc1ccc(S(=O)(=O)Nc2ccccc2Cc2ccccc2)cc1 ?
USP17 inh: inactive; USP30 inh: inactive; USP8 block: inactive; USP28 inh: inactive

How did CC1=C(C(=O)Nc2ccc(C)cc2)C(c2ccncc2)n2c(nc3ccccc32)N1 (stereo not given) do in these assays?
USP17 inh: inactive; USP30 inh: inactive; USP8 block: inactive; USP28 inh: inactive

What do the screens show for `CCc1ccc(NC(=O)Cn2c(C)cc(=O)n3nc(C(F)(F)F)nc23)cc1`?
USP17 inh: inactive; USP30 inh: inactive; USP8 block: inactive; USP28 inh: inactive

Results for COc1ccc(CNC(=O)CN(C(=O)CCC(=O)Nc2ccccn2)c2ccccc2F)cc1 ?
USP17 inh: inactive; USP30 inh: inactive; USP8 block: inactive; USP28 inh: inactive

Results for COc1ccc2c(c1)C=C(C(=O)Nc1ncc(Cc3ccc(C)cc3)s1)C=CO2 ?
USP17 inh: inactive; USP30 inh: inactive; USP8 block: inactive; USP28 inh: inactive

Results for O=S(=O)(Nc1ccccc1Cc1ccccc1)c1ccc(Cl)cc1 ?
USP17 inh: inactive; USP30 inh: 31.4; USP8 block: inactive; USP28 inh: inactive

Results for COc1ccc(-c2nc(C)c(C(=O)NCc3ccc(S(N)(=O)=O)cc3)s2)cc1 ?
USP17 inh: 57; USP30 inh: inactive; USP8 block: inactive; USP28 inh: inactive

What do the screens show for `CC1CCCN(S(=O)(=O)c2ccc(-n3cnc(C(=O)N4CCCCC4)c3)nc2)C1` (stereo not given)?
USP17 inh: inactive; USP30 inh: inactive; USP8 block: inactive; USP28 inh: inactive

What do the screens show for `Cc1ccc(-c2nc(Cn3c(=O)n(C(C)C)c(=O)c4ccccc43)c(C)o2)cc1`?
USP17 inh: inactive; USP30 inh: inactive; USP8 block: inactive; USP28 inh: inactive

Results for NS(=O)(=O)c1ccc(CNS(=O)(=O)/C=C/c2ccccc2)cc1 ?
USP17 inh: 85.9; USP30 inh: 78.2; USP8 block: inactive; USP28 inh: 56.7

What do the screens show for `Cc1ccccc1-c1noc(COc2ccc(C(N)=O)cc2)n1`?
USP17 inh: inactive; USP30 inh: inactive; USP8 block: inactive; USP28 inh: 40

Results for CCc1ccccc1NC(=O)CC(c1cccc(F)c1)n1cccc1 (stereo not given) ?
USP17 inh: inactive; USP30 inh: inactive; USP8 block: inactive; USP28 inh: inactive

How did COc1ccc(OC)c(NC(=O)c2cc3c(CO)cnc(C)c3oc2=O)c1 do in these assays?
USP17 inh: 33; USP30 inh: 44; USP8 block: inactive; USP28 inh: inactive

What do the screens show for `Cc1c(C2CCN(C(=O)NCc3ccc(F)cc3)CC2)noc1N`?
USP17 inh: inactive; USP30 inh: inactive; USP8 block: inactive; USP28 inh: inactive

What do the screens show for `CN1C(=O)C(C)(C)COc2ccc(NS(=O)(=O)c3cc(F)ccc3F)cc21`?
USP17 inh: inactive; USP30 inh: inactive; USP8 block: 44; USP28 inh: inactive

How did COc1ccc(CNC(=O)C2COc3ccc(OC)cc3C2)cc1 (stereo not given) do in these assays?
USP17 inh: 34; USP30 inh: inactive; USP8 block: inactive; USP28 inh: inactive

Results for COc1cccc(NC(=O)c2nnn(-c3ccccc3)n2)c1 ?
USP17 inh: inactive; USP30 inh: inactive; USP8 block: inactive; USP28 inh: 66

What do the screens show for `COc1ccc(OC)c(NC(=O)c2cc(-c3ccc(C)c(C)c3O)n[nH]2)c1`?
USP17 inh: inactive; USP30 inh: inactive; USP8 block: inactive; USP28 inh: inactive

What do the screens show for `O=C(NCc1ccc(F)cc1)Nc1cccc2ccccc12`?
USP17 inh: 40; USP30 inh: 40; USP8 block: 71; USP28 inh: inactive

What do the screens show for `COc1ccc(-c2cnn3c(SCC(=O)N4CCOCC4)cc(C)nc23)cc1`?
USP17 inh: inactive; USP30 inh: inactive; USP8 block: inactive; USP28 inh: inactive

How did CCNC(=O)C[C@@H]1CCN2C[C@@H]1CCCOc1ccc(N3CCOCC3)cc1CNCC2=O do in these assays?
USP17 inh: inactive; USP30 inh: inactive; USP8 block: inactive; USP28 inh: inactive
